Measurements from a collection of fitness landscapes (doi:10.1126/science.1257360).
Over roughly 140,000 sequences, “enrichment ratio after two sorts for PhoP signalling” has its median near 0; the highest 2% begin near 11. Many of the other results were omitted from the sample, so the highest values are more common in it than they were.

B1: PhoQ; a variant is named by its letters at X, in order, P23837 (parent)
chain: MKKLLRLFFPLSLRVRFLLATAAVVLVLSLAYGMVALIGYSVSFDKTTFRLLRGESNLFYTLAKWENNKLHVELPENIDKQSPTMTLIYDENGQLLWAQRDVPWLMKMIQPDWLKSNGFHEIEADVNDTSLLLSGDHSIQQQLQEVREDDDDAEMTHSVAVNVYPATSRMPKLTIVVVDTIPVELKSSYMVWSWFIYVLSANLLLVIPLLWVAAWWSLRPIEALAKEVRELEEHNRELLNPATTRELTSLVRNLNRLLKSERERYDKYRTTLTDLTHSLKTPLXXLQXXLRSLRSEKMSVSDAEPVMLEQISRISQQIGYYLHRASMRGGTLLSRELHPVAPLLDNLTSALNKVYQRKGVNISLDISPEISFVGEQNDFVEVMGNVLDNACKYCLEFVEISARQTDEHLYIVVEDDGPGIPLSKREVIFDRGQRVDTLRPGQGVGLAVAREITEQYEGKIVAGESMLGGARMEVIFGRQHSAPKDE

Variants of: B1
Test: enrichment ratio after two sorts for PhoP signalling (ratio (wild type AVST 3.29)); higher = more functional
Settings: with PhoP (E. coli)

Row | Variant | enrichment ratio
1 | RRYY | ≤ 0.25
2 | YGSL | ≤ 0.25
3 | TGLA | 27.5
4 | IPEP | ≤ 0.25
5 | NGLA | ≤ 0.25
6 | RGLA | ≤ 0.25
7 | AGLT | 7.3
8 | ECEP | 15.1
9 | RYEP | ≤ 0.25
10 | TGLT | 13.5
11 | AGLS | 13.8
12 | RGLT | ≤ 0.25
13 | NGLT | ≤ 0.25
14 | AGLA | 4.99
15 | VHMY | ≤ 0.25
16 | LARA | ≤ 0.25
17 | WQQI | ≤ 0.25
18 | FPEF | ≤ 0.25
19 | IHDS | ≤ 0.25
20 | DVNT | ≤ 0.25
21 | RGLS | ≤ 0.25
22 | EHHE | ≤ 0.25
23 | TGLN | 25.4
24 | NGLN | ≤ 0.25

Row | Variant | enrichment ratio
25 | EHHF | ≤ 0.25
26 | TGLS | 14.9
27 | NGLS | ≤ 0.25
28 | TGWI | 26.1
29 | EHHK | 14.4
30 | WIWI | ≤ 0.25
31 | KSWI | ≤ 0.25
32 | CFLN | ≤ 0.25
33 | FPGM | ≤ 0.25
34 | LGWH | ≤ 0.25
35 | GMYH | ≤ 0.25
36 | PFMM | ≤ 0.25
37 | RQLT | ≤ 0.25
38 | HMPW | ≤ 0.25
39 | GHLA | ≤ 0.25
40 | DNNV | ≤ 0.25
41 | TWFG | ≤ 0.25
42 | WQAF | ≤ 0.25
43 | KYAW | ≤ 0.25
44 | YTAW | ≤ 0.25
45 | STAW | 13.1
46 | WIAW | ≤ 0.25
47 | SIAW | 16.5
48 | SQAW | ≤ 0.25

Row | Variant | enrichment ratio
49 | FGTC | ≤ 0.25
50 | RLLI | ≤ 0.25
51 | DHVP | ≤ 0.25
52 | KQSI | ≤ 0.25
53 | ITSI | ≤ 0.25
54 | TTSI | 17.1
55 | CTSI | 19.6
56 | YTSI | ≤ 0.25
57 | LTSI | ≤ 0.25
58 | PECL | ≤ 0.25
59 | DRWN | ≤ 0.25
60 | METT | 13
61 | MHTT | ≤ 0.25
62 | MFTT | ≤ 0.25
63 | NETT | ≤ 0.25
64 | QETT | ≤ 0.25
65 | TETT | 25.2
66 | DEMI | ≤ 0.25
67 | SQNC | ≤ 0.25
68 | EVAF | ≤ 0.25
69 | GNFR | ≤ 0.25
70 | PGNR | ≤ 0.25
71 | RASR | ≤ 0.25
72 | SEIS | 8.01

Row | Variant | enrichment ratio
73 | SEIA | 13.7
74 | SEAV | 13.6
75 | SERC | ≤ 0.25
76 | DDIA | ≤ 0.25
77 | SEIC | 32.9
78 | MEIC | 11
79 | STAV | 5.94
80 | SEWV | 0.784
81 | SPIA | ≤ 0.25
82 | SEAE | 5.82
83 | SEIV | 18.7
84 | DHWR | ≤ 0.25
85 | MSEQ | ≤ 0.25
86 | LCAF | ≤ 0.25
87 | MMGP | ≤ 0.25
88 | YYDN | ≤ 0.25
89 | PLDS | ≤ 0.25
90 | NPKR | ≤ 0.25
91 | FGMH | ≤ 0.25
92 | KYIY | ≤ 0.25
93 | SEMV | 23.8
94 | SEFV | 11.8
95 | DDIY | ≤ 0.25
96 | SEIY | 21.5

Row | Variant | enrichment ratio
97 | SPIG | ≤ 0.25
98 | SEEV | 1.98
99 | SFFV | ≤ 0.25
100 | SEMW | ≤ 0.25
101 | SQIG | 9.99
102 | SEIG | 13.1
103 | SEPV | ≤ 0.25
104 | KQPW | ≤ 0.25
105 | DFRP | ≤ 0.25
106 | WSND | ≤ 0.25
107 | AMAT | 3.36
108 | YYEG | ≤ 0.25
109 | ESCY | ≤ 0.25
110 | SRIC | ≤ 0.25
111 | LWNH | ≤ 0.25
112 | LGQL | ≤ 0.25
113 | QDGH | ≤ 0.25
114 | HFCM | 1.37
115 | IQCM | ≤ 0.25
116 | DWCM | ≤ 0.25
117 | NQCM | ≤ 0.25
118 | HECM | 24
119 | EQCM | ≤ 0.25
120 | KQCM | ≤ 0.25

Row | Variant | enrichment ratio
121 | SQCM | 19.2
122 | HECK | ≤ 0.25
123 | TQCM | 33.7
124 | FQCM | 10.7
125 | SNCM | 11.2
126 | SQKE | ≤ 0.25
127 | PCCP | ≤ 0.25
128 | PFFR | ≤ 0.25
129 | LMAE | ≤ 0.25
130 | MLGA | ≤ 0.25
131 | SMKT | ≤ 0.25
132 | AWAS | ≤ 0.25
133 | IGQR | ≤ 0.25
134 | DAQH | ≤ 0.25
135 | MEHG | 11.9
136 | QEHG | 11.2
137 | MTHG | ≤ 0.25
138 | YYHG | ≤ 0.25
139 | QPHG | ≤ 0.25
140 | STHG | ≤ 0.25
141 | HDSR | ≤ 0.25
142 | DTEC | ≤ 0.25
143 | LQRA | ≤ 0.25
144 | AIQG | ≤ 0.25

Row | Variant | enrichment ratio
145 | YGYF | ≤ 0.25
146 | GGAK | ≤ 0.25
147 | NGRQ | ≤ 0.25
148 | IQCL | ≤ 0.25
149 | SNCL | 14.4
150 | SNNN | 16.8
151 | SLNN | ≤ 0.25
152 | SPVN | ≤ 0.25
153 | SNMN | 22.4
154 | SRNN | ≤ 0.25
155 | NQCL | ≤ 0.25
156 | HEMN | ≤ 0.25
157 | SNVN | 13.3
158 | SNPN | ≤ 0.25
159 | SNQN | ≤ 0.25
160 | TFHC | ≤ 0.25
161 | NQTW | ≤ 0.25
162 | ARRF | ≤ 0.25
163 | VRLN | ≤ 0.25
164 | SPVY | ≤ 0.25
165 | SNSL | 16.8
166 | SRCL | 6.4
167 | SQVY | 14.2
168 | SLVN | 1.02

Row | Variant | enrichment ratio
169 | SQSL | 9.58
170 | SLVY | ≤ 0.25
171 | SRSL | ≤ 0.25
172 | GQCL | 7.51
173 | SQVN | 20.3
174 | NQVN | ≤ 0.25
175 | SQCL | 12.1
176 | GRRN | ≤ 0.25
177 | QVFR | ≤ 0.25
178 | QFNA | ≤ 0.25
179 | FSTQ | ≤ 0.25
180 | NDYC | ≤ 0.25
181 | PTST | ≤ 0.25
182 | QIDF | ≤ 0.25
183 | NSVL | ≤ 0.25
184 | LHGW | ≤ 0.25
185 | NGIL | ≤ 0.25
186 | LHHH | ≤ 0.25
187 | ELYP | ≤ 0.25
188 | QEVN | ≤ 0.25
189 | WNNL | ≤ 0.25
190 | SNNL | 13.1
191 | WRMN | ≤ 0.25
192 | WNMN | 12

Row | Variant | enrichment ratio
193 | LNSL | ≤ 0.25
194 | MEVN | 17.3
195 | SNEL | ≤ 0.25
196 | MKVN | ≤ 0.25
197 | SNRL | ≤ 0.25
198 | TNSL | 12.2
199 | MNSL | 4.59
200 | GPCQ | ≤ 0.25
201 | HTRL | ≤ 0.25
202 | WHQP | ≤ 0.25
203 | WEDV | ≤ 0.25
204 | HDYF | ≤ 0.25
205 | AHNC | ≤ 0.25
206 | WAWV | ≤ 0.25
207 | PHYI | ≤ 0.25
208 | CVSM | ≤ 0.25
209 | GGSM | 7.14
210 | RGSM | ≤ 0.25
211 | WFSM | ≤ 0.25
212 | CFSM | 18.5
213 | TGSM | 23.5
214 | KTCN | ≤ 0.25
215 | HRWF | ≤ 0.25
216 | DYHL | ≤ 0.25

Row | Variant | enrichment ratio
217 | MILN | 17.5
218 | MFCN | ≤ 0.25
219 | MICN | 31.9
220 | MICI | 0.945
221 | MIWN | ≤ 0.25
222 | MINL | ≤ 0.25
223 | MIRW | ≤ 0.25
224 | SSFG | ≤ 0.25
225 | ACLK | 13.7
226 | ACVT | 1.11
227 | ACIV | 0.927
228 | AILK | 2.69
229 | ACVL | 5.91
230 | ACNT | ≤ 0.25
231 | ACHK | ≤ 0.25
232 | ACLT | 11.7
233 | ACLV | 16
234 | ACLL | 13.3
235 | ACWI | ≤ 0.25
236 | ACWL | ≤ 0.25
237 | FPKK | ≤ 0.25
238 | KLEK | ≤ 0.25
239 | STHN | ≤ 0.25
240 | CFKF | ≤ 0.25

Row | Variant | enrichment ratio
241 | MMGD | ≤ 0.25
242 | TVTR | 2.26
243 | TRGD | ≤ 0.25
244 | QIWC | ≤ 0.25
245 | KYLR | ≤ 0.25
246 | TGGL | 3.52
247 | YWNM | ≤ 0.25
248 | YRPI | ≤ 0.25
249 | KCCN | ≤ 0.25
250 | ACLN | 13.6
251 | ACDS | 0.253
252 | ACLI | 5.06
253 | ACLS | 6.09
254 | ACYM | 0.253
255 | ACLC | 12.2
256 | ACLA | 11.6
257 | ACCN | 12.1
258 | ACNS | ≤ 0.25
259 | AKCN | 5.46
260 | ACIC | 9.45
261 | KVRT | ≤ 0.25
262 | AYPT | ≤ 0.25
263 | QIHR | ≤ 0.25
264 | QDCY | ≤ 0.25

Row | Variant | enrichment ratio
265 | AARG | ≤ 0.25
266 | DLGS | ≤ 0.25
267 | VYSL | ≤ 0.25
268 | PPRP | ≤ 0.25
269 | PSLE | ≤ 0.25
270 | QMSW | ≤ 0.25
271 | ACGY | ≤ 0.25
272 | ACLY | 15.2
273 | ACNY | 0.855
274 | WFSN | ≤ 0.25
275 | ISKP | ≤ 0.25
276 | LFTC | ≤ 0.25
277 | WIVC | ≤ 0.25
278 | AKVG | ≤ 0.25
279 | AKVC | 15.3
280 | KKVC | ≤ 0.25
281 | AIVG | 7.78
282 | AIVC | 19.1
283 | VMGF | ≤ 0.25
284 | KSMG | ≤ 0.25
285 | TSQV | 12.2
286 | TSMG | 13
287 | KSQV | ≤ 0.25
288 | FSQV | ≤ 0.25

Row | Variant | enrichment ratio
289 | LCWG | ≤ 0.25
290 | TSMD | 10.7
291 | FSMS | 1.68
292 | TSMS | 26.4
293 | TSWG | 16.6
294 | KSMS | ≤ 0.25
295 | MMWG | ≤ 0.25
296 | EDGN | ≤ 0.25
297 | WMLF | ≤ 0.25
298 | DHGA | ≤ 0.25
299 | GPST | ≤ 0.25
300 | FTYH | ≤ 0.25
301 | IRVV | ≤ 0.25
302 | DYPQ | ≤ 0.25
303 | EQAY | ≤ 0.25
304 | NSWL | 1.26
305 | WSSA | ≤ 0.25
306 | FRMR | ≤ 0.25
